# From article PMC4336329 (PLoS ONE, 2015)
# In all, about 310,000 compounds went through this assay and about 14,000 (4.5%) showed an effect of 50% or more. The effect is printed as a negative number. Many of the other results were omitted from the sample, so strong results are more common in it than they were.
# Biological target: human ether-à-go-go-related gene (hERG) potassium channel (human, UniProt Q12809)
# Experiment: primary screen, population patch clamp on CHO cells stably expressing hERG; higher = less effect of the substance
# 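Note: peak tail current of the secondary pulse compared with the same well before compound.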
# human ether-à-go-go-related gene (hERG) potassium channel, sequence (Q12809 whole entry, looked up): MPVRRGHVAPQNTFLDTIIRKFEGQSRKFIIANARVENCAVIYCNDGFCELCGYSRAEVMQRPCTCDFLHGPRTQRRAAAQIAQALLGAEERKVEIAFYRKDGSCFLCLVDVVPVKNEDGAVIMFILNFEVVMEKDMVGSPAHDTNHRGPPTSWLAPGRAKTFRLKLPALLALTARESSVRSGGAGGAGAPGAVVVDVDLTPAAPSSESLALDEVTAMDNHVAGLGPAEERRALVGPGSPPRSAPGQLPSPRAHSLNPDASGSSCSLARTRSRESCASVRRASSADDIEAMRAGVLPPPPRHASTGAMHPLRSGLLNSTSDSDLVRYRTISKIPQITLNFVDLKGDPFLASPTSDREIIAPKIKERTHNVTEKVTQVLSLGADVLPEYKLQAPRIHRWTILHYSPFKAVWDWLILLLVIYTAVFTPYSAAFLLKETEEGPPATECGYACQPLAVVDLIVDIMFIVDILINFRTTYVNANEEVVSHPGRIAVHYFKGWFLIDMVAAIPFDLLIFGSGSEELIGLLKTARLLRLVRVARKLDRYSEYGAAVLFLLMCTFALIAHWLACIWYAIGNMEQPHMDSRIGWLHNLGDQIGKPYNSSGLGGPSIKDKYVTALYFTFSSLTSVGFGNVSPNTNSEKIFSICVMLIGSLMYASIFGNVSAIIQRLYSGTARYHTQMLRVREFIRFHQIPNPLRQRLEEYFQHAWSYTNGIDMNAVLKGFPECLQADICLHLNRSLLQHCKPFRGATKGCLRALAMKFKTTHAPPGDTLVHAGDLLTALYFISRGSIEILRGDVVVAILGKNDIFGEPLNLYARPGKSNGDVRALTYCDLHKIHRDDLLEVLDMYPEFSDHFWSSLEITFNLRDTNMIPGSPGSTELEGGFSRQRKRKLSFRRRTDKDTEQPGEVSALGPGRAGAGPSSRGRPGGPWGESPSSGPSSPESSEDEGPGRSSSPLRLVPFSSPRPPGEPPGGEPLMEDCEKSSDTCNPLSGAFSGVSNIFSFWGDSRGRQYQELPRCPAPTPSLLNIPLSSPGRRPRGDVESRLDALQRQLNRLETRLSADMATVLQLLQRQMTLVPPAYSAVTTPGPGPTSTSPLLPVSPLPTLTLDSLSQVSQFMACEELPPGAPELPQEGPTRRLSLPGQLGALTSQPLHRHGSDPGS
row,SMILES,"hERG current change (%, negative = inhibition) at 10uM [%]"
1,CCN(CC)CCN(C(=O)c1ccc2ccccc2c1)c1nc2cc3c(cc2s1)OCO3.Cl,-38.6
2,O=C(CCS(=O)(=O)Cc1ccccc1)N1CCc2ccccc2C1,-0.206
3,Cc1ccc(C)c(NC(=O)c2ccc3c(=O)n4c(nc3c2)CCC4)c1,-25.9
4,CCC(C)(C)NC(=O)C(c1ccc(OC)cc1)N(CCOC)C(=O)CCC(=O)Nc1nccs1 (centres unmarked),0.428
5,O=c1[nH]ccc2c(O)cccc12,20.1
6,CC1CCN(CC(O)COc2ccc(C(=O)c3ccccc3)cc2)CC1 (centres unmarked),-67.4
7,COc1cc(Nc2nc3ccccc3nc2NS(=O)(=O)c2ccc([N+](=O)[O-])cc2)cc(OC)c1OC,-30.4
8,CC1CCCN(CC(O)COc2ccc(-c3ccccc3)cc2)C1 (centres unmarked),-73.4
9,Cc1ncc([N+](=O)[O-])n1CC(=O)NCc1ccccc1,16
10,CC(C)NC(=O)C1CCN(C(=O)C(C(=O)c2ccccc2)n2cc(Cl)ccc2=O)CC1 (centres unmarked),6.17
11,CCOc1ccc(N(C)S(=O)(=O)c2ccc(C)c(C(=O)NCc3ccccc3OC)c2)cc1,-6.23
12,Cc1cccc(OC(C)C(=O)Nc2nccs2)c1 (centres unmarked),8.8
13,COc1cccc(N2CCN(C(=O)c3oc4ccccc4c3NC(=O)Cc3ccc(OC)c(OC)c3)CC2)c1,-14.1
14,CN1CCN(CC(O)COC(c2ccccc2)c2ccccc2)CC1 (centres unmarked),11.2
15,CCOC(=O)C1(CCc2ccccc2)CCN(Cc2ccc(O)cc2)CC1,-83.4
16,O=C(COC(=O)c1ccc(Sc2ccccc2)c([N+](=O)[O-])c1)NC1CCS(=O)(=O)C1 (centres unmarked),-83.3

row,SMILES,"hERG current change (%, negative = inhibition) at 10uM [%]"
1,Cc1ccc(N)cc1CN1CCCC1=O,2.15
2,CSc1cccc(NC(=O)COC(=O)C2CCN(S(=O)(=O)c3ccccc3)CC2)c1,4.09
3,Cc1cc(C(=O)NC2CCCN(Cc3ccc(Cl)cc3)C2)no1 (centres unmarked),-34.6
4,O=C(NC(Cc1ccccc1)C(=O)O)/C(=C\c1cccc([N+](=O)[O-])c1)NC(=O)c1ccco1 (centres unmarked),28.4
5,CCC(CC)C(=O)Nc1cccc(C(=O)Nc2ccc(S(N)(=O)=O)cc2)c1,10.8
6,CN(CC(=O)Nc1ccc(F)cc1)C(=O)c1cc([N+](=O)[O-])ccc1N1CCOCC1,-24.9
7,Cc1ccc(NC(=O)N(Cc2cccnc2)Cc2ccco2)cc1C,-27.2
8,CCOC(=O)N1CCC(N2Cc3cccc(C(=O)NCc4ccccn4)c3C2=O)CC1,-34.5
9,CCCCCC(=O)N1CCN(CCN=CC2=C(O)CC(c3cccs3)CC2=O)CC1 (centres unmarked),-106
10,CCOC(=O)CCNC(=O)N1CCCC(C(=O)c2cccc(OC(C)C)c2)C1 (centres unmarked),-10.3
11,Cc1cc(C(=O)NCc2ccco2)sc1C,16.2
12,Cc1cc(=O)c(C(=O)O)nn1-c1ccccc1,5.86
13,COc1ccc(C)cc1NC(=O)C1CCCN(S(=O)(=O)c2ccc(-n3cnnn3)cc2)C1 (centres unmarked),-69.8
14,CCN(CC)CCN1C(=O)c2ccccc2NC1c1cc(OC)c(OC)c(OC)c1 (centres unmarked),-40.7
15,C/C(CC(=O)NC1CCCCC1)=N\NC(=O)COc1ccc(C)cc1Br,-22.8
16,CCCCOc1ccc(-c2c(C(=O)Nc3ccccc3)c(C)[nH]c(=S)c2C#N)cc1,12.1
